A number with no mark means an inactive call. Results filed as inconclusive are left out. The source made the active and inactive calls. Unless noted, calls follow the shape of the dose curve; as a rule, active = well fitted curve in the direction sought with a large enough effect; inconclusive = small, poorly fitted or top-dose-only effect, or another doubt; inactive = no such curve, though single readings can be large; an effect the other way counts as inactive or inconclusive.
Columns and labels:
[1] = biological target: Lysosomal acid glucosylceramidase (Homo sapiens) (UniProt P04062); assay: Glucocerebrosidase-p2 (AID 348; in the data active = potency below about 10 µM; also: potency is read from the fitted curve at half-maximal effect); conditions: purified GBA, blue fluorogenic substrate, 40 min
Lysosomal acid glucosylceramidase (Homo sapiens), sequence (P04062 whole entry, looked up): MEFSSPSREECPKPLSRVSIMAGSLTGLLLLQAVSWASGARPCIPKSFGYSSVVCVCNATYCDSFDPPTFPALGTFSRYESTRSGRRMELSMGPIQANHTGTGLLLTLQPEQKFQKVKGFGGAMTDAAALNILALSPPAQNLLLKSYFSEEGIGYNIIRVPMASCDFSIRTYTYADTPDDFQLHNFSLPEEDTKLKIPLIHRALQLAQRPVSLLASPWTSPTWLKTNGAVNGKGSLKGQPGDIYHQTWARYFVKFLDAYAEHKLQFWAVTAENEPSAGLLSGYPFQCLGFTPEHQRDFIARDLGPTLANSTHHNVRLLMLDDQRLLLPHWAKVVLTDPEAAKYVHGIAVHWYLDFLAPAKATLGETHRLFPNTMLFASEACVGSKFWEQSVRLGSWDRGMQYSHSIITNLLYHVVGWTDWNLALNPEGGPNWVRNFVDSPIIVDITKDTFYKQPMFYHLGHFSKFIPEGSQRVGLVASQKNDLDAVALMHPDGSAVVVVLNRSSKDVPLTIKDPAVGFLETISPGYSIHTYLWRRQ
Procedure, shortened: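 Normal human glucocerebrosidase (0.2 nM) with blue fluorogenic substrate (80 uM final) in citrate/phosphate pH 5.9 with 10mM sodium taurocholate, 0.01% tween-20; 40 min RT, NaOH/glycine stop; fluorescence Ex 365/Em 440; AC50 from a titration from 0.6 nM upwards.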

[2] = AP1 Signaling Pathway (AID 357; active = well fitted curve in either direction with a large enough effect, not every such curve was filed as active;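 also: ME-180 reporter cells stimulated with EGF at its EC50 level; % is scaled to controls: 0 for no effect and ±100 for the full control effect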); conditions: ME-180 AP-1-bla reporter, EGF-induced, beta-lactamase ratio, 5 h; at 7.69 µM (top of the series) unless noted
Procedure, shortened: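 A ratiometric CCF4 readout (405 nm excitation; 460 and 530 nm emission) quantified AP-1-driven beta-lactamase in ME-180 cells after 5 h with compound and EC50 EGF; AC50 values were derived for activators and inhibitors.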

[3] = biological target: Cytochrome P450 1A2 (Homo sapiens) (UniProt P05177); assay: p450-cyp1a2 (AID 410; calls by dose curve; also: potency is read from the fitted curve at half-maximal effect); conditions: recombinant CYP1A2, luciferin-ME demethylation, luminescence; series mostly up to 57 µM
Cytochrome P450 1A2 (Homo sapiens), sequence (P05177 whole entry, looked up): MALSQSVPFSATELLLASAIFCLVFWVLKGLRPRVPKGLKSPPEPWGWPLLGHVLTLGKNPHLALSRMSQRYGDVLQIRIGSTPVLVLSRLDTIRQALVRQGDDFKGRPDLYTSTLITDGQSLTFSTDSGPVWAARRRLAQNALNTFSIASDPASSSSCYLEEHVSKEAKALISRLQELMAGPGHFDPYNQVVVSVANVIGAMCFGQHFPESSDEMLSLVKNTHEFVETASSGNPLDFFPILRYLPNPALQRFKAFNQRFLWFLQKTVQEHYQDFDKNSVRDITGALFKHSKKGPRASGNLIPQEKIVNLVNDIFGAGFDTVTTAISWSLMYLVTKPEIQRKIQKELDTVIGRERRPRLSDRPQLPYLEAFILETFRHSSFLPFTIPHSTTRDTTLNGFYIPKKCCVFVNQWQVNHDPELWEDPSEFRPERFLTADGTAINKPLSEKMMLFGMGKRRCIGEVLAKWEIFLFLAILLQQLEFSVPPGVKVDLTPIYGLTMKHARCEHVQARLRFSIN
Procedure, shortened: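 20nM CYP1A2, 100uM Luciferin-ME (=Km), 100mM KPO4; cpd 10 min RT; +NADPH regen, 60 min RT; stop/detect 20 min; luminescence. Normalized to furafylline 57 uM = full inhibition.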

[4] = NFAT Signaling Pathway (AID 444; active = well fitted curve in either direction with a large enough effect, not every such curve was filed as active;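 also: carbachol stimulus at about its EC50 of 1 µM final; % is scaled to controls: 0 for no effect and ±100 for the full control effect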); conditions: Jurkat NFAT-bla M1, carbachol, beta-lactamase ratio, 5 h; at 7.69 µM (top of the series) unless noted
Procedure, shortened: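 Jurkat cells with NFAT-driven β-lactamase reporter and co-expressed M1 receptor, stimulated with carbachol (final 1 uM, ~EC50), compound titration, 5 h at 37 °C. CCF4 loaded 1 h at RT; 460/530 nm ratio gave %activity and AC50.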

[5] = Stat Signaling Pathway (AID 446; active = well fitted curve in either direction with a large enough effect, not every such curve was filed as active;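 also: ME-180 cervical cancer cells given 40 pM IL-6 alongside compound; SIE-controlled beta-lactamase reporter measured as 460/530 nm FRET emission ratio; % is scaled to controls: 0 for no effect and ±100 for the full control effect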); conditions: ME-180 (cervical carcinoma) SIE beta-lactamase reporter, IL-6 stimulated, 5 h; at 7.69 µM (top of the series) unless noted
Procedure, shortened: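 Compound effects on IL-6-induced STAT reporter activity were measured in ME-180 cells. After overnight culture, cells were co-treated with 40 pM IL-6 for 5 hrs before beta-lactamase substrate loading at room temperature.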

[6] = biological target: Glucocorticoid receptor (Homo sapiens) (UniProt P04150); assay: GR-GFP Redistribution (AID 450;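 active = compounds whose dose series gives a full or clear partial fitted curve of increased nuclear translocation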; also: potency is read from the fitted curve at half-maximal effect); conditions: U2OS GR-GFP nuclear translocation, laser cytometry, 2 h
Glucocorticoid receptor (Homo sapiens), sequence (P04150 whole entry, looked up, the tested form may be a part): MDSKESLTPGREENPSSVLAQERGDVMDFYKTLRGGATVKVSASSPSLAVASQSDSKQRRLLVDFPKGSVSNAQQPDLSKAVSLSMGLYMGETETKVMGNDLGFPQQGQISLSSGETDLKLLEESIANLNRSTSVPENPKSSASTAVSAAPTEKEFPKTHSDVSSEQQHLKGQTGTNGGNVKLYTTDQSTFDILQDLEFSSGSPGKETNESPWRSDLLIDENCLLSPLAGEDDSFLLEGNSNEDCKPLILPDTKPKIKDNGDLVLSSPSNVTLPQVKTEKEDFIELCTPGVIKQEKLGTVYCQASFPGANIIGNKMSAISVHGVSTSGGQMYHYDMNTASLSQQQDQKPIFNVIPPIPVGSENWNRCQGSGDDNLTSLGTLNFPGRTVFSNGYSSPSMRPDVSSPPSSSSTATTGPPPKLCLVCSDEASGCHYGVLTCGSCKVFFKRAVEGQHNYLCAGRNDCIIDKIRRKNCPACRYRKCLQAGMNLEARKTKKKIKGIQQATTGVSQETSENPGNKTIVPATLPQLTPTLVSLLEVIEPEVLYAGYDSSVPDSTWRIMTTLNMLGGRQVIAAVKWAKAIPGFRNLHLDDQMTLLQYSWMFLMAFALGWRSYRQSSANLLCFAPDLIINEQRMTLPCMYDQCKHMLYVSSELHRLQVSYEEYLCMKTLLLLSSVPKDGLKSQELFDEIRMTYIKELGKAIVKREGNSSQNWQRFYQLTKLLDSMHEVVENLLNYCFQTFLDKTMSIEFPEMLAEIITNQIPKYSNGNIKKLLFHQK

[7] = biological target: Glucocorticoid receptor (Homo sapiens) (UniProt P04150); assay: GR-EFC Redistribution (AID 451; calls by dose curve; also: potency is read from the fitted curve at half-maximal effect); conditions: CHO-K1 GR-EFC translocation, beta-gal luminescence, 2 h
Procedure, shortened: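 CHO-K1 cells expressing nuclear EA and GR-ED fragments of b-gal; compounds titrated up to 46 uM final, 2 h at 37 C. GR nuclear translocation read as complemented b-gal luminescence after 1 h RT detection.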

[8] = biological target: Mitogen-activated protein kinase 10 (Mus musculus) (UniProt Q61831); assay: JNK3 AlphaScreen Assay (AID 530; active = well fitted curve in either direction with a large enough effect, not every such curve was filed as active;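 also: kinase came from lysate of stimulated human HepG2 cells; signal reports phosphorylation of biotinylated GST-cJun 1-79 at Ser73 with 10 µM ATP; % is scaled to controls: 0 for no effect and ±100 for the full control effect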); conditions: JNK3 lysate, c-Jun phosphorylation; series mostly up to 57.1 µM
Procedure, shortened: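 HepG2 lysate (IL-1b/TNFa pre-activated) + biotin-GST-cJun 1-79 + anti-pSer73 cJun; cpd titration, 15 min RT; ATP 10 uM start; Tris pH 7.6, MgCl2, DTT, vanadate; beads in EDTA buffer; AlphaScreen.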

[9] = biological target: 3',5'-cyclic-AMP phosphodiesterase 4B (Homo sapiens) (UniProt Q07343); assay: qHTS Assay for Inhibitors of PDE-IV (AID 607; active = well fitted activation curve with a large enough effect in the main read-out, with a control signal flat, not every such curve was filed as active; also: potency is read from the fitted curve at half-maximal effect); conditions: HEK293 ACTOne CNG channel cells, membrane potential fluorescence; series mostly up to 22.9 µM
3',5'-cyclic-AMP phosphodiesterase 4B (Homo sapiens), sequence (Q07343 whole entry, looked up): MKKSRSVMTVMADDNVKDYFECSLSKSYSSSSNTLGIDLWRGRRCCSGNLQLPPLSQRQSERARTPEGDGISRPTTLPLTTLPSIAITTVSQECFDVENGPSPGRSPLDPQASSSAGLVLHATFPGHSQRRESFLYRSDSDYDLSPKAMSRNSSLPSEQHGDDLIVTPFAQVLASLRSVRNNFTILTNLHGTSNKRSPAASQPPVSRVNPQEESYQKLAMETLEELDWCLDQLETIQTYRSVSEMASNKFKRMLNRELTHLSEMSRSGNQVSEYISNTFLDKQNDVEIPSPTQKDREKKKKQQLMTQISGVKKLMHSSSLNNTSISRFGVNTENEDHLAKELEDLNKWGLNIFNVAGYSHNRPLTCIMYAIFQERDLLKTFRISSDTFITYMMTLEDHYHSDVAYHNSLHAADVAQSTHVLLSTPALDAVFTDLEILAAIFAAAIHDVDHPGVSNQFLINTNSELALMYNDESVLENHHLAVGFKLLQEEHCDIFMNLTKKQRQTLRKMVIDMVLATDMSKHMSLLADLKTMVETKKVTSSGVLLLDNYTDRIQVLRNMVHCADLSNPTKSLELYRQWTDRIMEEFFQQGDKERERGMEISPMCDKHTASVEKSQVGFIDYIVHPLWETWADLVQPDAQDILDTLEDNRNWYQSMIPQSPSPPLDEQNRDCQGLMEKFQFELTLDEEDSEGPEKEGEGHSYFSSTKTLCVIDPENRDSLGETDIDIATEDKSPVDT
Procedure, shortened: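 ACTOne HEK293 cells carry a modified cAMP-gated CNG channel and express endogenous PDE4; plated 1000 cells/well, compounds up to 22.9 uM final. Membrane-potential dye fluorescence (ex 535/em 590) was read; parental cells received 10 uM forskolin + 100 uM RO 20-1724.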

[10] = biological target: Cytochrome P450 3A4 (Homo sapiens) (UniProt P08684); assay: qHTS Assay for Activators of Cytochrome P450 3A4 (AID 885); conditions: recombinant CYP3A4, Luciferin-PPXE luminescence, 60 min; series mostly up to 57.1 µM; also: nearly all actives have a fitted effect of over 65% in size
Cytochrome P450 3A4 (Homo sapiens), sequence (P08684 whole entry, looked up): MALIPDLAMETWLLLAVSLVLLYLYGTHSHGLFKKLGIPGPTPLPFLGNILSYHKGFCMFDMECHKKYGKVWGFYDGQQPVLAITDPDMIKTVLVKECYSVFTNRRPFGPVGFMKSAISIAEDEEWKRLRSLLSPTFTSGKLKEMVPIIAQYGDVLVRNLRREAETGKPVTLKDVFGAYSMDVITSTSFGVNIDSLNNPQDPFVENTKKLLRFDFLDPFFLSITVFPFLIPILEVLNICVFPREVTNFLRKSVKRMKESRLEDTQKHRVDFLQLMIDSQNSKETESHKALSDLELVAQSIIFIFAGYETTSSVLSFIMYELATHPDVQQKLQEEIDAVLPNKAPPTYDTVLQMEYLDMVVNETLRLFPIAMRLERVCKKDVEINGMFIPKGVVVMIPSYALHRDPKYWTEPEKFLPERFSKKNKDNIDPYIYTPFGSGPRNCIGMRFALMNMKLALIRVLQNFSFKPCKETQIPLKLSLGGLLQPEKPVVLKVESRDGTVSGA
Procedure, shortened: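 CYP3A4 activity: Luciferin-PPXE O-dealkylation, 25uM substrate, 200mM KPO4, RT throughout. Read-out is luciferase luminescence; higher values reflect activation.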

[11] = biological target: Cytochrome P450 2C19 (Homo sapiens) (UniProt P33261); assay: qHTS Assay for Inhibitors and Substrates of Cytochrome P450 2C19 (AID 899); conditions: recombinant CYP2C19, luciferin-H EGE luminescence; series mostly up to 57.1 µM; also: potency is read from the fitted curve at half-maximal effect; nearly all actives have a fitted effect of over 60% in size
Cytochrome P450 2C19 (Homo sapiens), sequence (P33261 whole entry, looked up): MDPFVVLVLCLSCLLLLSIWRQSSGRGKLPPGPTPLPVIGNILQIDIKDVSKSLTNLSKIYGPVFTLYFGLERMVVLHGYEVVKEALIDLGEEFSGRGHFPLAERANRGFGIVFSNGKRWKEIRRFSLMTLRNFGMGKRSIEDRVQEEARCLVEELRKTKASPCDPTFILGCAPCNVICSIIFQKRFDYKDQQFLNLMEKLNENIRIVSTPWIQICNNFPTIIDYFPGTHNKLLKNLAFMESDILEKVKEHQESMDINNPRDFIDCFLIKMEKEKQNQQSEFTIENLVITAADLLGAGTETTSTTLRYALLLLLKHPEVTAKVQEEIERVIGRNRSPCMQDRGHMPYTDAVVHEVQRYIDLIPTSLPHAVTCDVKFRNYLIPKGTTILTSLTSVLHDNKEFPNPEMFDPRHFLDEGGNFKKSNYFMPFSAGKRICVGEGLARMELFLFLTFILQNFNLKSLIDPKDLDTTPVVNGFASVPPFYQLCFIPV
Procedure, shortened: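 Luminescent read-out of luciferin formed from Luciferin-H EGE (10uM, equal to KM). Enzyme 5nM in 50mM KPO4; compound added, 10 min at 37C, then NADPH regenerating system for 60 min at 37C. Full inhibition defined by 57uM ketoconazole.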

[12] = biological target: Dual specificity protein kinase CLK4 (Homo sapiens) (UniProt Q9HAZ1); assay: qHTS Assay for Inhibitors of CDC-like Kinase 4 (Kinase-Glo Assay) (AID 1770); conditions: recombinant Clk4, Kinase-Glo ATP depletion luminescence; series mostly up to 66.7 µM; also: nearly all actives have a fitted effect of over 65% in size; also: potency is read from the fitted curve at half-maximal effect
Dual specificity protein kinase CLK4 (Homo sapiens), sequence (Q9HAZ1 whole entry, looked up): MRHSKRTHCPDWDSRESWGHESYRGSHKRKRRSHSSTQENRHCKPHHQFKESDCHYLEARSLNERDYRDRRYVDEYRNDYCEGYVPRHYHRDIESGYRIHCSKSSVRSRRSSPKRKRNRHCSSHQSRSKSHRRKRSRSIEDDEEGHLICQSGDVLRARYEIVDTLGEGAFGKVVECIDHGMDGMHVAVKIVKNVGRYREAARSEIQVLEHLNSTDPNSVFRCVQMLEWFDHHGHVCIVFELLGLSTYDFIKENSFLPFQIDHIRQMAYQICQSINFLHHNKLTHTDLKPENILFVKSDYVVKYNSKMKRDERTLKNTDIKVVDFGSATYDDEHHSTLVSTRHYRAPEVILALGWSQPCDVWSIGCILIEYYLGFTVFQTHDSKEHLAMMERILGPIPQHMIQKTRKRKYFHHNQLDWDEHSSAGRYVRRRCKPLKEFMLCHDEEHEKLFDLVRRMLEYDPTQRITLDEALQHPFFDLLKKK
Procedure, shortened: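 Readout: Kinase-Glo luminescence from ATP left after a 4.5 h room-temperature reaction of 25 nM Clk4 with 100 uM RS peptide and 1 uM ATP (final). Buffer: 25 mM Tris pH 7.5, 10 mM MgCl2.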

[13] = biological target: Dual specificity protein kinase CLK4 (Homo sapiens) (UniProt Q9HAZ1); assay: qHTS Assay for Inhibitors of CDC-like Kinase 4 (ADP-Glo Assay) (AID 1771); conditions: recombinant CLK4, ADP-Glo luminescence; series mostly up to 80 µM; also: nearly all actives have a fitted effect of over 70% in size; also: potency is read from the fitted curve at half-maximal effect
Procedure, shortened: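 25 nM Clk4, 100 uM RS peptide, 1 uM ATP (final); 2 mM MgCl2, 0.5 mM EGTA, 2.5 mM DTT, 0.01% Triton X-100; 1 hr RT. ADP-Glo readout: ATP depletion 45 min, conversion/luciferase 30 min, luminescence.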

[14] = biological target: Dual specificity protein kinase CLK4 (Homo sapiens) (UniProt Q9HAZ1); assay: qHTS Assay for Inhibitors of CDC-like Kinase 4 (ADP-FP Assay) (AID 1795); conditions: Transcreener ADP fluorescence polarization; series mostly up to 50 µM; also: nearly all actives have a fitted effect of over 60% in size; also: potency is read from the fitted curve at half-maximal effect
Procedure, shortened: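 FP readout: Orange Transcreener ADP2 tracer (4 nM) plus ADP antibody, read after 30 min at room temperature. Kinase step: 6.25 nM Clk4, 100 uM RS peptide, 1 uM ATP, pH 7.5, 1 h.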

[15] = biological target: Ubiquitin carboxyl-terminal hydrolase 1 (Homo sapiens) (UniProt O94782); assay: Inhibitors of USP1/UAF1: Pilot qHTS (AID 504865); conditions: purified USP1/UAF1, Ub-rhodamine cleavage fluorescence; series mostly up to 54.9 µM;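 also: rhodamine fluorescence freed from ubiquitin-rhodamine substrate followed over time; top concentration of the series differs between compounds; % is scaled to controls: 0 for no effect and ±100 for the full control effect; nearly all actives have a fitted effect of over 35% in size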
Ubiquitin carboxyl-terminal hydrolase 1 (Homo sapiens), sequence (O94782 whole entry, looked up): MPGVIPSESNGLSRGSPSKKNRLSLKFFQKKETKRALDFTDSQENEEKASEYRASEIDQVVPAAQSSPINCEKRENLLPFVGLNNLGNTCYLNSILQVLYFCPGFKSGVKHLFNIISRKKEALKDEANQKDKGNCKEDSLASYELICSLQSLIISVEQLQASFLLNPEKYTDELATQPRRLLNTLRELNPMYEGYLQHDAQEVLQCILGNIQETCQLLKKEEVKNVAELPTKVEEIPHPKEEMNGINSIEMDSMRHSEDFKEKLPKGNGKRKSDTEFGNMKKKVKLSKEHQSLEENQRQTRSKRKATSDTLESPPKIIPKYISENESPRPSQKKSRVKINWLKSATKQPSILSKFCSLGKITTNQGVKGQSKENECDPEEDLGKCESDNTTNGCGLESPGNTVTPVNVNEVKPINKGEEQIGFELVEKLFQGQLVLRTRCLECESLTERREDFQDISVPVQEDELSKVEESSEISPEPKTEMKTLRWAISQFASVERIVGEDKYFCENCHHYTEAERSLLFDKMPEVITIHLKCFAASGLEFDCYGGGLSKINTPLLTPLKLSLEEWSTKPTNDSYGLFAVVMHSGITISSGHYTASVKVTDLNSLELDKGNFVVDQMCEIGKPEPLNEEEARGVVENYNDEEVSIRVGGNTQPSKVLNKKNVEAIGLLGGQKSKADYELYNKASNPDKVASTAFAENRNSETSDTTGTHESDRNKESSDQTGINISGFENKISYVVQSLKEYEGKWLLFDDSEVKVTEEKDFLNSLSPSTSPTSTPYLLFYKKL
Procedure, shortened: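 1nM USP1/UAF1 + cpd, 15 min RT; start w/ Ub-Rho 150nM final; kinetic FL 480/540 nm, 6 reads q60 s. Buffer 50mM HEPES pH 7.8, 0.5mM EDTA, 1mM TCEP, 0.01% Tween-20, 0.1 mg/ml BSA.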

[16] = Primary qHTS for small molecule stabilizers of the endoplasmic reticulum resident proteome: Secreted ER Calcium Modulated Protein (SERCaMP) assay (AID 1508630); conditions: SH-SY5Y GLuc-SERCaMP (Gaussia luciferase released on ER calcium loss) secretion, thapsigargin, luminescence; series mostly up to 38.4 µM; also: % is scaled to controls: 0 for no effect and ±100 for the full control effect
Procedure, shortened: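 The SH-SY5Y reporter protocol was run at 3 concentrations up to 38.3 uM (primary) or 11 concentrations (follow-up): 16 h compound, 100 nM thapsigargin for 4 h, then extracellular luciferase luminescence.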

[17] = biological target: Cytochrome P450 3A4 (Homo sapiens) (UniProt P08684); assay: qHTS Assay for Inhibitors and Substrates of Cytochrome P450 3A4 (AID 884); conditions: recombinant CYP3A4, Luciferin-PPXE luminescence; series mostly up to 57.1 µM; also: potency is read from the fitted curve at half-maximal effect; nearly all actives have a fitted effect of over 50% in size
Procedure, shortened: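 Luminescent readout of luciferin produced by CYP3A4 (20 nM) dealkylation of Luciferin-PPXE, 25 uM (its KM). NADPH-driven reaction ran 60 min at RT after 10 min compound preincubation; data scaled to 57 uM ketoconazole as 100% inhibition.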

Row | SMILES | Potency [1] | activity change, negative = inhibition [2] [%] | Potency [3] | activity change, negative = inhibition [4] [%] | activity, negative = inhibition [5] [%] | Potency [6] [µM] | Potency [7] [µM] | Potency [8] | Potency [9] | Potency [10] | Potency [11] | Potency [12] | Potency [13] | Potency [14] | Potency [15] | outcome [16] | Potency [17]
1 | COc1ccccc1CNc1ccnc(-c2cccc(C#N)c2)n1 | > 11.4 µM | -13.8 | 0.794 µM (active) | 8.07 | -11.8 | > 46 | > 46 | inactive | inactive | inactive | 3.98 µM (active) | 7.94 µM (active) | 7.94 µM (active) | 3.16 µM (active) | inactive | inactive | –
2 | O=c1cnc2cnc(Nc3ccccc3)nc2n1CCc1ccccc1 | > 11.4 µM | -13.5 | 3.16 µM (active) | 9.72 | -12.1 | > 9.22 | > 46 | inactive | 2.51 µM (active) | – | 2 µM (active) | 0.199 µM (active) | 0.316 µM (active) | 0.0891 µM (active) | inactive | inactive | –
3 | CN(C)C(=O)c1ccc(-c2nccc(Nc3ccc(F)cc3)n2)cc1 | > 11.4 µM | -14.3 | 6.31 µM (active) | -12.1 | -4.15 | > 46 | > 46 | inactive | inactive | inactive | – | inactive | inactive | inactive | inactive | inactive | –
4 | CN(Cc1ccco1)c1cc(-c2cccc(NS(C)(=O)=O)c2)ncn1 | > 11.4 µM | 10.2 | 3.98 µM (active) | -5.51 | 11.3 | > 46 | > 46 | inactive | inactive | inactive | – | 11.2 µM (active) | 8.91 µM (active) | inactive | inactive | inactive | –
5 | Cc1nc2cncnc2n(Cc2ccc(F)cc2)c1=O | > 11.4 µM | -6.19 | 10 µM (active) | 9.35 | -9.93 | > 9.22 | > 46 | inactive | inactive | inactive | – | inactive | inactive | inactive | inactive | inactive | –
6 | Cc1ccccc1-c1nc(NC2CC2)c2ccccc2n1 | 1.17 µM (active) | 17.6 | 0.501 µM (active) | -19.1 | -0.286 | > 46 | > 46 | inactive | – | inactive | – | 12.6 µM (active) | 11.2 µM (active) | 10 µM (active) | inactive | inactive | 3.98 µM (active)

— PubChem BioAssay (NCATS)
